Data on ten compounds can be found in PubChem BioAssay (NCI).

The structures appear in SMILES notation. Compounds without any hit were thinned out: in the full panel of roughly 79,000, 15% have a hit. A number with no mark means an inactive call. Activity calls are given as the source filed them. Rule as the data show it: active = growth inhibition above about 70%; inactive = the rest.

Test [1] in a line: NCI Yeast Anticancer Drug Screen. Data for the rad50 strain (AID 155).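 Also: 0% = growth of vehicle-only cultures of the same strain.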 As to conditions: S. cerevisiae rad50 strain growth inhibition, stronger effect = higher value. A digest of the protocol:
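Yeast carrying a defined DNA repair defect were exposed to test compounds, and growth was compared with vehicle-treated controls to give percent inhibition.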

The nature of test [2]: NCI Yeast Anticancer Drug Screen. Data for the mec2-1 strain (AID 157). The note with it: S. cerevisiae mec2-1 strain, stronger effect = higher value. A digest of the protocol:
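Cells of the genetically defined mec2-1 yeast strain are incubated with test compound. Inhibition of growth is calculated against vehicle-treated controls.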

Test [3] in a line: NCI Yeast Anticancer Drug Screen. Data for the sgs1 mgt1 strain (AID 161).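 Also: 0% = growth of cultures given vehicle only.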 As to conditions: S. cerevisiae sgs1 mgt1 strain, stronger effect = higher value. A digest of the protocol:
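Inhibition of yeast growth, normalised to vehicle-treated controls, is reported for a strain bearing genetic alterations in DNA damage repair.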

The nature of test [4]: NCI Yeast Anticancer Drug Screen. Data for the cln2 rad14 strain (AID 165).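 Also: 0% = growth equal to vehicle treated cultures.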 The note with it: S. cerevisiae cln2 rad14 strain, stronger effect = higher value. A digest of the protocol: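 The screen exposed genetically defined yeast (cln2 rad14) to test compounds and scored growth inhibition relative to vehicle-treated controls.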
The nature of test [5]: NCI Yeast Anticancer Drug Screen. Data for the bub3 strain (AID 167). As to conditions: S. cerevisiae bub3 mutant strain, stronger effect = higher value. The essentials:
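Compounds were applied to a genetically altered yeast strain carrying a cell-cycle control defect. Growth inhibition was scored against vehicle-treated controls.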

A short description of test [6]: NCI Yeast Anticancer Drug Screen. Data for the mlh1 rad18 strain (AID 175). The note with it: S. cerevisiae mlh1 rad18 strain growth inhibition, stronger effect = higher value. A digest of the protocol:
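Compound-treated yeast growth, normalised to vehicle controls. Strain bears defined DNA repair mutations.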

Setting [7] is: at 5.0 µM (retest, dose inferred, filed as 0.5).
[8] abbreviates: at 50.0 µM (retest, dose inferred, filed as 5.0).

As for `c1ccc2c(c1)Sc1nccc3ccnc-2c13`, the growth inhibition in test [1] (setting [7]) was 92% (active); in test [1] (setting [8]), 95% (active); in test [1] (at 50.0 µM), 82.3% (active); in test [2] (setting [7]), 28%; in test [2] (setting [8]), 93% (active); in test [2] (at 50.0 µM) it was 79.3% (active). Also, the growth inhibition was 23% in test [3] (setting [7]); 92% (active) in test [3] (setting [8]); 80.7% (active) in test [3] (at 50.0 µM); 10% in test [4] (setting [7]); 88% (active) in test [4] (setting [8]); 72.8% (active) in test [4] (at 50.0 µM). Besides, the growth inhibition in test [5] (setting [7]) is 25%; in test [5] (setting [8]) it was 92% (active); in test [5] (at 50.0 µM), 79.7% (active); in test [6] (setting [7]) it was 50%; in test [6] (setting [8]) it was 91% (active); in test [6] (at 50.0 µM), 79.2% (active).

As to `CN(C)NC(=S)C(F)(F)F`, the growth inhibition in test [1] (setting [7]) is -1%; in test [1] (setting [8]) it was 87% (active); in test [1] (at 50.0 µM), 95.5% (active); in test [2] (setting [7]), 1%; in test [2] (setting [8]), 79% (active); in test [2] (at 50.0 µM) it was 56.7%. Moreover, the growth inhibition in test [3] (setting [7]) is 0%; in test [3] (setting [8]), 84% (active); in test [3] (at 50.0 µM), 97.8% (active); in test [4] (setting [7]), -4%; in test [4] (setting [8]) it was 85% (active); in test [4] (at 50.0 µM), 44%. In addition, the growth inhibition in test [5] (setting [7]) is 0%; in test [5] (setting [8]), 85% (active); in test [5] (at 50.0 µM), 37.6%; in test [6] (setting [7]), -2%; in test [6] (setting [8]), 79% (active); in test [6] (at 50.0 µM), 77% (active).

Consider `O=C(C(Cl)Cl)N(O)c1ccccc1OCc1ccccc1`, for which the growth inhibition in test [1] (setting [7]) was 10%; in test [1] (setting [8]) it was 52%; in test [1] (at 50.0 µM), 72.2% (active); in test [2] (setting [7]), 9%; in test [2] (setting [8]), 73% (active); in test [2] (at 50.0 µM), 41.9%. For the same compound, the growth inhibition in test [3] (setting [7]) is 8%; in test [3] (setting [8]) it was 94% (active); in test [3] (at 50.0 µM), 90% (active); in test [4] (setting [7]) it was 6%; in test [4] (setting [8]), 27%; in test [4] (at 50.0 µM) it was 34.4%. Further, the growth inhibition in test [5] (setting [7]) was 2%; in test [5] (setting [8]), 67%; in test [5] (at 50.0 µM), 62.4%; in test [6] (setting [7]), 56%; in test [6] (setting [8]), 95% (active); in test [6] (at 50.0 µM), 89% (active).

Take `Nc1ccc(C(=O)/C=C/c2ccccc2O)cc1`: the growth inhibition in test [1] (setting [7]) is -3%; in test [1] (setting [8]), 37%; in test [1] (at 50.0 µM), -21.9%; in test [2] (setting [7]), -5%; in test [2] (setting [8]), 2%; in test [2] (at 50.0 µM) it was 28.1%. For the same compound, the growth inhibition in test [3] (setting [7]) is 15%; in test [3] (setting [8]) it was -1%; in test [3] (at 50.0 µM), -9%; in test [4] (setting [7]), -19%; in test [4] (setting [8]), -14%; in test [4] (at 50.0 µM), 2.4%. Moreover, the growth inhibition in test [5] (setting [7]) is -19%; in test [5] (setting [8]), 23%; in test [5] (at 50.0 µM), -15.8%; in test [6] (setting [7]), -6%; in test [6] (setting [8]), -1%; in test [6] (at 50.0 µM) it was -1.15%.

In the case of `Nc1c(C(=O)Nc2ccccc2)[n+]([O-])c2ccccc2[n+]1[O-]`, the growth inhibition in test [1] (setting [7]) is -2%; in test [1] (setting [8]), 73% (active); in test [1] (at 50.0 µM), 98.2% (active); in test [2] (setting [7]) it was -3%; in test [2] (setting [8]) it was 60%; in test [2] (at 50.0 µM), 97.7% (active). For the same compound, the growth inhibition is 1% in test [3] (setting [7]); 88% (active) in test [3] (setting [8]); 98% (active) in test [3] (at 50.0 µM); -8% in test [4] (setting [7]); 78% (active) in test [4] (setting [8]); 97.2% (active) in test [4] (at 50.0 µM). For the same compound, the growth inhibition in test [5] (setting [7]) is -4%; in test [5] (setting [8]), 90% (active); in test [5] (at 50.0 µM), 98.7% (active); in test [6] (setting [7]), -4%; in test [6] (setting [8]), 91% (active); in test [6] (at 50.0 µM), 98.2% (active).

For `O=[N+]([O-])c1cc(C(F)(F)F)ccc1SSc1ccc(C(F)(F)F)cc1[N+](=O)[O-]`, the growth inhibition in test [1] (setting [7]) was 45%; in test [1] (setting [8]), 86% (active); in test [1] (at 50.0 µM), 60.9%; in test [2] (setting [7]), 39%; in test [2] (setting [8]), 88% (active); in test [2] (at 50.0 µM), 50%. In addition, the growth inhibition was 42% in test [3] (setting [7]); 93% (active) in test [3] (setting [8]); 68.5% in test [3] (at 50.0 µM); 42% in test [4] (setting [7]); 64% in test [4] (setting [8]); 54.7% in test [4] (at 50.0 µM). Also, the growth inhibition in test [5] (setting [7]) is 42%; in test [5] (setting [8]), 92% (active); in test [5] (at 50.0 µM), 66.7%; in test [6] (setting [7]) it was 59%; in test [6] (setting [8]), 88% (active); in test [6] (at 50.0 µM), 58.4%.

With `CC1=C(C(=O)Nc2cccc3ccccc23)C(c2cccc([N+](=O)[O-])c2)C(C(=O)Nc2cccc3ccccc23)=C(C)N1`, the growth inhibition is 27% in test [1] (setting [7]); 40% in test [1] (setting [8]); 76.2% (active) in test [1] (at 50.0 µM); 22% in test [2] (setting [7]); 50% in test [2] (setting [8]); 60.2% in test [2] (at 50.0 µM). Besides, the growth inhibition is 7% in test [3] (setting [7]); 32% in test [3] (setting [8]); 77.1% (active) in test [3] (at 50.0 µM); -3% in test [4] (setting [7]); 14% in test [4] (setting [8]); 70.6% (active) in test [4] (at 50.0 µM). In addition, the growth inhibition was 34% in test [5] (setting [7]); 58% in test [5] (setting [8]); 81.5% (active) in test [5] (at 50.0 µM); -22% in test [6] (setting [7]); 23% in test [6] (setting [8]); 88.1% (active) in test [6] (at 50.0 µM).

Take `Nc1ccc(Oc2ccccc2)cc1`: the growth inhibition in test [1] (setting [7]) is 2%; in test [1] (setting [8]), 38%; in test [1] (at 50.0 µM), 67.5%; in test [2] (setting [7]), -3%; in test [2] (setting [8]) it was 7%; in test [2] (at 50.0 µM) it was 33.9%. In addition, the growth inhibition was -9% in test [3] (setting [7]); 37% in test [3] (setting [8]); 75.6% (active) in test [3] (at 50.0 µM); -1% in test [4] (setting [7]); 1% in test [4] (setting [8]); 1.2% in test [4] (at 50.0 µM). The growth inhibition in test [5] (setting [7]) was 0%; in test [5] (setting [8]), -18%; in test [5] (at 50.0 µM), 25.4%; in test [6] (setting [7]) it was -3%; in test [6] (setting [8]), 28%; in test [6] (at 50.0 µM) it was 54.8%.

In the case of `CNC(=S)N(C)C(=S)Nn1c(=O)c(C)nn(C)c1=S`, the growth inhibition in test [1] (setting [7]) is -24%; in test [1] (setting [8]), 59%; in test [1] (at 50.0 µM) it was 70.8% (active); in test [2] (setting [7]), -23%; in test [2] (setting [8]) it was 96% (active); in test [2] (at 50.0 µM), 79.7% (active). Also, the growth inhibition in test [3] (setting [7]) was -19%; in test [3] (setting [8]), 50%; in test [3] (at 50.0 µM) it was 87% (active); in test [4] (setting [7]) it was -3%; in test [4] (setting [8]), 66%; in test [4] (at 50.0 µM), 57.9%. The growth inhibition was -18% in test [5] (setting [7]); 77% (active) in test [5] (setting [8]); 78.4% (active) in test [5] (at 50.0 µM); -27% in test [6] (setting [7]); 97% (active) in test [6] (setting [8]); 72.5% (active) in test [6] (at 50.0 µM).

For `CCOC(=O)C(Cl)C(Cl)C(=O)OCC` (stereo not given), the growth inhibition in test [1] (setting [7]) was 12%; in test [1] (setting [8]) it was 98% (active); in test [1] (at 50.0 µM), 98.8% (active); in test [2] (setting [7]), 6%; in test [2] (setting [8]), 98% (active); in test [2] (at 50.0 µM), 99% (active). Besides, the growth inhibition in test [3] (setting [7]) was 2%; in test [3] (setting [8]) it was 99% (active); in test [3] (at 50.0 µM) it was 99.5% (active); in test [4] (setting [7]), 6%; in test [4] (setting [8]), 98% (active); in test [4] (at 50.0 µM), 98.4% (active). The growth inhibition is 22% in test [5] (setting [7]); 98% (active) in test [5] (setting [8]); 99% (active) in test [5] (at 50.0 µM); 12% in test [6] (setting [7]); 99% (active) in test [6] (setting [8]); 99% (active) in test [6] (at 50.0 µM).
